Assay results published in PubChem BioAssay (Tox21).
Results filed as inconclusive are left out. A call without a number means that no potency is given here. More than one record can exist for a structure, and the calls need not agree. Activity calls are given as the source filed them. Unless noted, calls come from the whole dose curve; as a rule, active = well fitted curve in the direction sought with a large enough effect in the repeat runs; inconclusive = weak or mixed curves; inactive = no such curve, though single readings can be large; an effect the other way counts as inactive or inconclusive.

Assay: qHTS assay to identify small molecule phospholipidosis (PLD) inducers (AID 1259344; active = well fitted curve in the direction sought with a large enough effect; an effect the other way counts as inactive or inconclusive)
Conditions: HepG2 phospholipidosis, LipidTOX Red imaging, 24 h; series mostly up to 38.3 µM
Summary of the method: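 Read-out is LipidTOX Red fluorescence (ex 595/em 615) imaged in HepG2 cells after 24 h compound exposure at 37 C, with Hoechst nuclear counterstain (ex 352/em 461) allowing per-cell normalisation.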

Row | Compound | outcome
1 | CCOP(=S)(OCC)O/N=C(\C#N)c1ccccc1 | inactive
2 | Oc1cc(Cl)c(Cl)cc1Cl | inactive
3 | CCCCCCCCC(=O)NCc1ccc(O)c(OC)c1 | inactive
4 | NCc1cccnc1 | inactive
5 | CCOc1cc(C=O)ccc1O | inactive
6 | N[C@@H](Cc1ccc(N(CCCl)CCCl)cc1)C(=O)O | inactive
7 | Oc1cc(Cl)ccc1Oc1ccc(Cl)cc1Cl | inactive
8 | O=c1oc2ccccc2c(O)c1C(CC(O)c1ccc(-c2ccc(Br)cc2)cc1)c1ccccc1 (stereo not given) | inactive
9 | C#C[C@]1(O)CC[C@H]2[C@@H]3CCC4=CC(=O)CC[C@]4(C)[C@H]3CC[C@@]21C | inactive
10 | COc1ccc(C(CN(C)C)C2(O)CCCCC2)cc1 (stereo not given) | inactive
11 | O=Cc1ccco1 | inactive
12 | ClC1C(Cl)C(Cl)C(Cl)C(Cl)C1Cl (stereo not given) | inactive
13 | C[C@]12CCC(=O)C[C@@H]1CC[C@@H]1[C@@H]2CC[C@]2(C)[C@@H](O)CC[C@@H]12 | inactive

Assay: qHTS assay to identify small molecule HDAC inhibitors (AID 1259364); note: potency is the fitted concentration of half-maximal effect;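 note: wild-type HCT-116 cells with endogenous class I/II HDAC activity; nearly all actives have a fitted effect of over 45% in size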
Conditions: HCT-116 HDAC-Glo I/II luminescence, 2 h; series mostly up to 92.4 µM
Summary of the method: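 Cells (HCT-116, wild type) are seeded at 1,500 per well, incubated overnight, treated with compound in DMSO for 2 hr, then developed with HDAC-Glo I/II reagent for 30 min at room temperature.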

Row | Compound | Potency
14 | O=C(CCl)c1ccccc1 | inactive
15 | CCOP(=S)(OCC)O/N=C(\C#N)c1ccccc1 | inactive
16 | NC(=S)Nc1ccccc1 | inactive
17 | O=S(=O)(Oc1ccc(Cl)cc1)c1ccc(Cl)cc1 | inactive
18 | CN(C)C(=O)Nc1ccc(Cl)cc1 | inactive
19 | c1ccc(-c2cccc(-c3ccccc3)c2)cc1 | inactive
20 | C1=Cc2cccc3cccc1c23 | inactive
21 | COC(=O)c1sccc1S(=O)(=O)NC(=O)Nc1nc(C)nc(OC)n1 | inactive
22 | Oc1cc(Cl)c(Cl)cc1Cl | inactive
23 | c1nc[nH]n1 | inactive
24 | Nc1ccc(Cl)c(Cl)c1 | inactive
25 | CCCCCCCCC(=O)NCc1ccc(O)c(OC)c1 | inactive
26 | C=CCN(CC=C)C(=O)C(Cl)Cl | inactive
27 | CCC(C)(c1ccc(O)cc1)c1ccc(O)cc1 | inactive
28 | NCc1cccnc1 | inactive
29 | CCN(N=O)C(N)=O | inactive
30 | O=C1C=CC(=O)C=C1 | inactive

Row | Compound | Potency
31 | CCCCCc1cc(O)cc(O)c1 | inactive
32 | CNC(=O)Oc1cccc2c1OC(C)(C)O2 | inactive
33 | Oc1cc(Cl)ccc1Oc1ccc(Cl)cc1Cl | inactive
34 | Nc1cccnc1 | inactive
35 | C[C@]12CCC(=O)C(O)=C1CC[C@@H]1[C@@H]2CC[C@]2(C)C(=O)CC[C@@H]12 | inactive
36 | Cc1ccccc1[N+](=O)[O-] | inactive
37 | O=P(O)(O)CCCl | inactive
38 | c1ccc(N=Nc2ccccc2)cc1 | 30.6 µM (active)
39 | COc1ccc(C(CN(C)C)C2(O)CCCCC2)cc1 (stereo not given) | inactive
40 | CCN(CC)N=O | inactive
41 | C=CC(=O)OCCO | inactive
42 | S=C1NCCN1 | inactive
43 | CC(O)CCO (stereo not given) | inactive
44 | O=Cc1ccco1 | inactive
45 | CCCCCCOC(=O)c1ccccc1C(=O)OCCCCCC | 49.5 µM (active) and inactive
46 | ClC1C(Cl)C(Cl)C(Cl)C(Cl)C1Cl (stereo not given) | inactive
47 | C[C@]12CCC(=O)C[C@@H]1CC[C@@H]1[C@@H]2CC[C@]2(C)[C@@H](O)CC[C@@H]12 | inactive

Assay: qHTS assay to identify small molecule HDAC inhibitors - cell viability counter screen (AID 1259365); note: nearly all actives have a fitted effect of over 50% in size
Conditions: HCT-116 viability, CellTiter-Glo ATP luminescence, 2 h; series mostly up to 92.4 µM
Summary of the method: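 To flag cytotoxic hits, 1,500 wild-type HCT-116 cells per well, plated the day before, receive test compounds for 2hr at 37 C before CellTiter-Glo reagent and a luminescence read.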

Row | Compound | outcome
48 | O=C(CCl)c1ccccc1 | inactive
49 | CCOP(=S)(OCC)O/N=C(\C#N)c1ccccc1 | inactive
50 | NC(=S)Nc1ccccc1 | inactive
51 | O=S(=O)(Oc1ccc(Cl)cc1)c1ccc(Cl)cc1 | inactive
52 | CN(C)C(=O)Nc1ccc(Cl)cc1 | inactive
53 | c1ccc(-c2cccc(-c3ccccc3)c2)cc1 | inactive
54 | C1=Cc2cccc3cccc1c23 | inactive
55 | COC(=O)c1sccc1S(=O)(=O)NC(=O)Nc1nc(C)nc(OC)n1 | inactive
56 | Oc1cc(Cl)c(Cl)cc1Cl | inactive
57 | c1nc[nH]n1 | inactive
58 | Nc1ccc(Cl)c(Cl)c1 | inactive
59 | CCCCCCCCC(=O)NCc1ccc(O)c(OC)c1 | inactive
60 | C=CCN(CC=C)C(=O)C(Cl)Cl | inactive
61 | CCC(C)(c1ccc(O)cc1)c1ccc(O)cc1 | inactive
62 | NCc1cccnc1 | inactive
63 | CCOc1cc(C=O)ccc1O | inactive
64 | CCN(N=O)C(N)=O | inactive
65 | O=C1C=CC(=O)C=C1 | inactive
66 | CCCCCc1cc(O)cc(O)c1 | inactive

Row | Compound | outcome
67 | CNC(=O)Oc1cccc2c1OC(C)(C)O2 | inactive
68 | N[C@@H](Cc1ccc(N(CCCl)CCCl)cc1)C(=O)O | inactive
69 | Oc1cc(Cl)ccc1Oc1ccc(Cl)cc1Cl | inactive
70 | O=c1oc2ccccc2c(O)c1C(CC(O)c1ccc(-c2ccc(Br)cc2)cc1)c1ccccc1 (stereo not given) | inactive
71 | Nc1cccnc1 | inactive
72 | C#C[C@]1(O)CC[C@H]2[C@@H]3CCC4=CC(=O)CC[C@]4(C)[C@H]3CC[C@@]21C | inactive
73 | C[C@]12CCC(=O)C(O)=C1CC[C@@H]1[C@@H]2CC[C@]2(C)C(=O)CC[C@@H]12 | inactive
74 | Cc1ccccc1[N+](=O)[O-] | inactive
75 | O=P(O)(O)CCCl | inactive
76 | c1ccc(N=Nc2ccccc2)cc1 | inactive
77 | COc1ccc(C(CN(C)C)C2(O)CCCCC2)cc1 (stereo not given) | inactive
78 | CCN(CC)N=O | inactive
79 | C=CC(=O)OCCO | inactive
80 | S=C1NCCN1 | inactive
81 | CC(O)CCO (stereo not given) | inactive
82 | O=Cc1ccco1 | inactive
83 | CCCCCCOC(=O)c1ccccc1C(=O)OCCCCCC | inactive
84 | ClC1C(Cl)C(Cl)C(Cl)C(Cl)C1Cl (stereo not given) | inactive
85 | C[C@]12CCC(=O)C[C@@H]1CC[C@@H]1[C@@H]2CC[C@]2(C)[C@@H](O)CC[C@@H]12 | inactive
